Compound activity (PubChem)
D1 antag – antagonists of human D1 dopamine receptor; P21728; HEK293 TREx D1 cells, calcium flux, dopamine EC80; hits give low values; activity change, negative = inhibition, % at 10 µM; 360,000 tested, 3.2% active; AID 504652; in the data active = activity change below about -30%
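After overnight tetracycline induction at 30 C, force-coupled D1 HEK293 cells took up a no-wash calcium dye at room temperature. Compounds were added and monitored 180 s, and the response to EC80 dopamine was then recorded.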
D1 ag – human D1 receptor agonism. AID 504660. 360,000 tested, 1% active. activation, % at 2 µM. HEK293 T-REx D1 cells, calcium flux, agonist mode. P21728
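Agonism was scored from calcium flux recorded over 180 s (1 read/s) after pintool compound addition, following a 10-cycle baseline. Cells were inducible force-coupled HEK293 TREx D1, plated overnight at 30 C and loaded with no-wash calcium dye.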
TRHR enhancer – allosteric enhancers of human TRH receptor; P34981; TRHR cells, fluo-8 calcium fluorescence, EC20 TRH enhancement; enhancement, % at 2 µM; 360,000 tested, 0.66% active; AID 493056; in the data active = enhancement above about 30%
Target sequence (P34981 whole entry, looked up): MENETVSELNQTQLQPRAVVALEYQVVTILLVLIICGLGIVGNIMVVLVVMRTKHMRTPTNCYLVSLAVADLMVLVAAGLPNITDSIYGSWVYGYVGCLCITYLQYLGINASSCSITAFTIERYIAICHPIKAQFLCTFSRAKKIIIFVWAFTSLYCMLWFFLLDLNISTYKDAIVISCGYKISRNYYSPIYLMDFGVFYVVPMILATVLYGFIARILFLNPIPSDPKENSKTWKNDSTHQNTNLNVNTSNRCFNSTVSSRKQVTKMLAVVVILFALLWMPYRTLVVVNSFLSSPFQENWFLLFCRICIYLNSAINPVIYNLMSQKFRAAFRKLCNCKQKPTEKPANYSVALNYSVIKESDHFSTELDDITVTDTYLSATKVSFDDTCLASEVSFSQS
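Enhancer read-out: after compound pinning and an initial kinetic agonist-mode read, an EC20 of TRH (10 nM final) was injected and fluo-8 calcium signal (Ex 480/Em 530) followed at 1 s/cycle for 100 cycles in TRHR-expressing cells.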
D1 PAM – human D1 dopamine receptor positive modulation; P21728; HEK293 TREx D1 cells, calcium flux, dopamine EC20 potentiation; potentiation, % at 10 µM; 360,000 tested, 0.036% active; in the data active = potentiation above about 30%
TRHR agonist – agonists of human TRH receptor; AID 493084; TRHR cells, calcium flux fluo-8, FDSS agonist mode; P34981; 360,000 tested, 0.18% active; activation, % at 2 µM
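Agonist-mode FDSS calcium read (Ex 480/Em 530, 1 s cycles) in 1536-well TRHR cells with fluo-8 dye, after 10-cycle baseline and 23 nL compound addition; TRH at EC20 (10 nM final) added afterwards for the enhancer phase.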
A number is an active result; i = inactive; nt = no result given; ! = not active in a repeat. Compounds with a hit are over-represented: about 4.7% of the library has one in this group of screens. Rule as the data show it, unless noted: active = activation above about 30%; inactive = the rest.

SMILES	D1 antag	D1 ag	TRHR enhancer	D1 PAM	TRHR agonist
Cc1cc(C(=O)N2CCCC(C(=O)c3cccc4ccccc34)C2)nc(C)n1 (configuration not stated)	-61	i	i	i	i
COC(=O)c1ccc(NC(=O)Nc2nnc(N(C)C3CCCCC3)s2)cc1	-55	i	i	i	i
COc1cccc(Nc2nc3c(S(=O)(=O)c4cc(C)ccc4C)nnn3c3ccsc23)c1	i	i	i	i	i
COc1cc2c(cc1OC)CN(C(=S)Nc1ccc(Cl)cc1)CC2	-35	i	i	i	i
Cc1csc(NC(=O)c2cccnc2)n1	-36	i	i	i	i
CCn1cc(C(=O)N2CCN(c3ccccc3)CC2)c(=O)c2cc(S(=O)(=O)N3CCC(C)CC3)ccc21	i	i	i	i	i
COCCNC(=O)C(=O)Nc1cc2c3c(c1)CCC(=O)N3CCC2	-31	i	i	i	i
CCN1/C(=C/C=C/c2oc3ccc4ccccc4c3[n+]2CC)Oc2ccc3ccccc3c21	i	92.5	i	i	31.4
CC(=O)c1ccc(NC(=O)Nc2ccc3snnc3c2)cc1	-74	46	i	i	i
CCN(CC(=O)Nc1ccc(C(=O)Nc2ccc(OC)cc2)cc1)Cc1nc2ccccc2c(=O)[nH]1	-44	i	i	i	i
CC(=O)c1cccc(NC(=O)C2CCN(S(=O)(=O)c3ccc4c(c3)oc(=O)n4C)CC2)c1	i	i	i	i	i
Cn1c(SCc2ccccc2)nc2c1c(=O)[nH]c(=O)n2C	-35	i	i	i	i
CCOc1cc2c(cc1OCC)C(C(=O)O)C(c1cc(Br)c(O)c(OC)c1)N(C)C2=O (configuration not stated)	-32	i	i	i	i
CC(C)(C)NNC(=S)Nc1cccc(C(F)(F)F)c1	i	i	31.6	i	i
COc1ccccc1CNS(=O)(=O)c1ccc(-c2cc(C(F)(F)F)on2)s1	i	33.1	i	i	i
COc1ccc(Cn2ccc3nc(C)c(C(=O)N4CCN(c5ccc(F)cc5)CC4)cc3c2=O)cc1	i	i	i	i	i
COc1cccc(-c2c(C(=O)N/N=C/c3cccs3)nnn2-c2nonc2N)c1	i	61	i	i	i
Cc1ccc(-n2nnnc2CNC(=O)C2CC(=O)N(c3ccc(F)cc3)C2)cc1C (configuration not stated)	i	i	i	i	i
CCn1nc(-c2ccccc2)c(-c2ccccc2)c(C(=O)Nc2ccccc2C#N)c1=O	i	i	i	i	i
CCN(CC)S(=O)(=O)c1nnc(NC(=O)c2ccc(C(C)C)cc2)s1	i	i	i	i	i
COCCCn1c(-c2ccc(S(=O)(=O)N3CCOCC3)cc2)csc1=Nc1ccccc1	i	i	i	i	i
CCCn1c(=O)c2ccccc2n2c(SC(C)C(N)=O)nnc12 (configuration not stated)	i	i	i	i	i
COc1ccccc1N1CCN(S(=O)(=O)c2c(C)sc3ncn(CC(=O)N(C)c4ccc(Cl)cc4)c(=O)c23)CC1	i	i	i	i	i
CCCN1C(=O)S/C(=C/c2ccc(N3CCOCC3)o2)C1=O	i	103.2	i	i	i
Cc1cc(OCc2cc(C(=O)NCC3(C)COC3)no2)cc(C)c1Cl	-41	i	i	i	i
SMILES	D1 antag	D1 ag	TRHR enhancer	D1 PAM	TRHR agonist
O=C(COC(=O)c1ccccc1C(=O)c1ccc(Cl)c([N+](=O)[O-])c1)NC1CC1	-41.2	i	i	i	i
COc1ccc(C(=O)NC2(C(F)(F)F)C(=O)NC(C)=C2C#N)cc1 (configuration not stated)	i	i	41.1	i	i
Cc1cc(C)nc(Nc2n[nH]c(Cc3ccccc3)n2)n1	i	i	75	i	i
CC1CN(C(=O)c2ccc(NS(=O)(=O)c3ccc(C(C)(C)C)cc3)cc2)CC(C)O1 (configuration not stated)	i	35	i	i	i
CC(C)(C)C(=O)Nc1cccc(C(=O)OCc2cc(=O)n3nc(C4CCCCC4)sc3n2)c1	i	i	i	i	i
O=C(COC(=O)Cc1ccc(S(=O)(=O)N2CCOCC2)s1)NCc1ccccc1	-48.3	i	i	i	i
CCOC(=O)c1c(NC(=O)C(C)Sc2cn(CCNC(=O)c3ccc(OC)c(OC)c3)c3ccccc23)sc2c1CCC2 (configuration not stated)	i	i	i	i	i
CC1CCN(c2nn3c(=O)c(C(=O)NCc4ccc(Cl)cc4)cnc3s2)CC1	i	i	i	i	i
NS(=O)(=O)c1ccc(CCNC(=O)c2ccc3ccccc3n2)cc1	-31	i	i	i	i
CC(OC(=O)C1CCN(c2ccc(C(F)(F)F)cn2)CC1)C(=O)Nc1ccc(S(N)(=O)=O)cc1 (configuration not stated)	i	i	i	i	i
COCCCNc1nc2c(c(=O)n(Cc3ccc(OC)cc3)c(=O)n2C)n1C	i	i	i	i	i
CN=c1c([N+](=O)[O-])nn(-c2ccc3c(c2)OCCO3)n1O	i	i	i	i	i
O=C(CNC(=S)N(Cc1ccccc1F)C1CCCCC1)NCC1CCCO1 (configuration not stated)	-45.5	i	i	i	i
Cc1ccc(NS(=O)(=O)c2ccc(C(=O)N3CCCC(C(F)(F)F)C3)cc2)cc1 (configuration not stated)	-62	70	i	i	i
O=[N+]([O-])c1cccc(-c2nc(-c3cccs3)c(-c3cccs3)[nH]2)c1	-35.6	i	i	i	i
CC(=O)c1ccc(N2CCN(C(=O)c3cc4c(s3)CCCC4)CC2)cc1	-34.6	i	i	i	i
CN1CCc2nc3sc(C(=O)Nc4ccccc4C(F)(F)F)c(N)c3cc2C1	i	i	i	i	i
O=C(Cn1c(=O)n(-c2ccccc2Cl)c(=O)c2sc3ccccc3c21)NC1CCCCC1	i	39.3	i	i	i
COc1ccc(N=C2NC(=O)C(CC(=O)NCCc3ccc(OC)c(OC)c3)S2)cc1 (configuration not stated)	-38	i	i	i	i
CCOc1ccc(CCNC(=O)C2CCC(CNS(=O)(=O)c3ccc(Cl)cc3)CC2)cc1OCC (configuration not stated)	i	i	i	i	i
CC(O)CNc1nc2sc3c(c2c(=O)n1Cc1ccco1)CCCCC3 (configuration not stated)	i	34	i	i	i
COc1ccc(C(=O)C(OC(=O)c2ccc(C)c(NC(C)=O)c2)c2ccccc2)cc1 (configuration not stated)	i	i	i	i	i
COc1ccccc1CCNC(=O)C(=O)NCC(c1ccc2c(c1)OCO2)N1CCOCC1 (configuration not stated)	i	i	i	i	i
CC(C)(C)n1nc2c(c1NC(=O)Cc1cccs1)CSC2	-81	i	i	nt	i
O=C(NCc1ccccc1)C1CCN(c2ncnc3c2nc2n3CCCCC2)CC1	-32.6	i	i	i	i
CN(C)/N=C/c1ccc([N+](=O)[O-])cc1[N+](=O)[O-]	i	i	i	i	i
COC(=O)NCC(c1cccnc1)N1CCN(c2ccc(F)cc2)CC1 (configuration not stated)	i	i	i	i	i
CCc1ccc(NC(=O)c2cnn(-c3c(C)cccc3C)c2C2CCNCC2)cc1	i	i	i	i	i
CC(C)(C)c1ccc(C2SCC(=O)N2c2cccc(C(=O)O)c2)cc1 (configuration not stated)	-33	i	i	i	i
